The supplement of paper PMC6992640

These molecules were tested on HCI16 (cells of a triple-negative basal-like breast cancer xenograft) (assay: cell viability (% of vehicle); higher = less cytotoxic). Conditions: 10 µM; 72 h.
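Further: PDX cells carrying CMV promoter-driven luciferase, viability read as total photon flux per second by IVIS imaging following D-luciferin, vehicle control 0.1% DMSO.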

Going from Cc1ccc(-n2[nH]c(C)c(NN=C3C=CC=C(c4cccc(C(=O)O)c4)C3=O)c2=O)cc1C.NCCO.NCCO [Eltrombopag Olamine] to CCOc1nc2cccc(C(=O)OCc3oc(=O)oc3C)c2n1Cc1ccc(-c2ccccc2-c2nc(=O)o[nH]2)cc1 [Azilsartan Medoxomil], the cell viability rises from 119 to 124.

Going from CCN1CCN(c2cc3c(cc2F)c(=O)c(C(=O)O)cn3C2CC2)CC1 [Enrofloxacin] to CC1COc2c(N3CCN(C)CC3)c(F)cc3c(=O)c(C(=O)O)cn1c23 (stereo not given) [Ofloxacin], the cell viability rises from 111 to 133.

First: C[N+]1(C)C2CCC1CC(OC(=O)C(O)c1ccccc1)C2.[Br-] (stereo not given) [Homatropine Methylbromide]
Second: NC(=O)C1CCCc2c1[nH]c1ccc(Cl)cc21 (stereo not given)
The cell viability of the first is lower: 114 for the first, 121 for the second.

Going from COc1ccc(C2CNC(=O)C2)cc1OC1CCCC1 (stereo not drawn) [S- (+)-Rolipram] to Cc1cc(C2CCCCC2)n(O)c(=O)c1 [Ciclopirox], the cell viability falls from 136 to 117.

First: CO[C@H]1/C=C/O[C@@]2(C)Oc3c(C)c(O)c4c(O)c(c5c(nc6cc(C)ccn65)c4c3C2=O)NC(=O)/C(C)=C\C=C\[C@H](C)[C@H](O)[C@@H](C)[C@H](O)[C@@H](C)[C@H](OC(C)=O)[C@@H]1C [Rifaximin (Xifaxan)]
Second: COC1C(OC(N)=O)C(O)C(Oc2ccc3c(O)c(NC(=O)c4ccc([O-])c(CC=C(C)C)c4)c(=O)oc3c2C)OC1(C)C.[Na+] (stereo not given) [Novobiocin Sodium]
The cell viability of the first is lower: 97.6 for the first, 130 for the second.

First: O=C(O)C1=COC(OC2OC(CO)C(O)C(O)C2O)C2C(CO)=CCC12 (stereo not given) [Geniposidic acid]
Second: Nc1nc(Cl)nc2c1ncn2C1OC(CO)C(O)C1F (stereo not given) [Clofarabine]
The cell viability of the first is higher: 110 for the first, 92.9 for the second.

Compared with CCC(CC)C(NC(C)=O)C1C(N=C(N)N)CC(C(=O)O)C1O (stereo not given) [Peramivir], CCC(C)C(=O)OC1CC(C)C=C2C=CC(C)C(CCC3CC(O)CC(=O)O3)C21 (stereo not given) [Lovastatin] is higher in cell viability: 78.9 for the first, 142 for the second.

Compared with CC(C)NCC(O)c1ccc(NS(C)(=O)=O)cc1.Cl (stereo not given) [Sotalol hydrochloride], Cc1cc(NS(=O)(=O)c2ccc(N)cc2)no1 [Sulfamethoxazole] is higher in cell viability: 144 for the first, 154 for the second.

Going from CC(C)(O)c1ccccc1CCC(SCC1(CC(=O)[O-])CC1)c1cccc(C=Cc2ccc3ccc(Cl)cc3n2)c1.[Na+] (stereo not given) [Montelukast Sodium] to CC(=O)N1CCN(c2ccc(OCC3COC(Cn4ccnc4)(c4ccc(Cl)cc4Cl)O3)cc2)CC1 (single isomer, unassigned; (+)) [(+)-Ketoconazole], the cell viability falls from 165 to 103.

Going from CC(=O)[N-]S(=O)(=O)c1ccc(N)cc1.[Na+] [Sulfacetamide Sodium] to NC(N)=NS(=O)(=O)c1ccc(N)cc1 [Sulfaguanidine], the cell viability rises from 79.7 to 135.

First: Cc1cccc(C)c1NC(=O)C1CCCCN1C.Cl (stereo not given) [Mepivacaine HCl]
Second: Cc1cc(C2CCCCC2)n(O)c(=O)c1.NCCO [Ciclopirox ethanolamine]
The cell viability of the first is lower: 118 for the first, 123 for the second.

Going from CN1CCC(=C2c3ccccc3C=Cc3ccccc32)CC1.Cl [Cyproheptadine hydrochloride] to O=C1NC(=O)[C@@H](c2c[nH]c3ccccc23)[C@H]1c1cn2c3c(cccc13)CCC2 [Tivantinib (ARQ 197)], the cell viability rises from 90.1 to 125.

First: NCCCCC(NC(CCc1ccccc1)C(=O)O)C(=O)N1CCCC1C(=O)O.O.O (stereo not given) [Lisinopril dihydrate]
Second: CCOc1cc(N)c(Cl)cc1C(=O)NCC1CN(Cc2ccc(F)cc2)CCO1.O=C(O)CC(O)(CC(=O)O)C(=O)O (stereo not given) [Mosapride Citrate]
The cell viability of the first is higher: 130 for the first, 118 for the second.

Going from COc1c(C)c2c(c(O)c1CC=C(C)CCC(=O)O)C(=O)OC2 [Mycophenolic acid] to NNC(=O)c1ccncc1.Nc1ccc(C(=O)O)c(O)c1 [Pasiniazid], the cell viability falls from 104 to 83.7.

First: Cl.NC12CC3CC(CC(C3)C1)C2 [Amantadine HCl]
Second: Nc1cccc2c1C(=O)N(C1CCC(=O)NC1=O)C2=O (stereo not given) [Pomalidomide (CC-4047)]
The cell viability of the first is higher: 132 for the first, 103 for the second.
